Assay results as given in PubChem BioAssay AID588683 (Broad Institute, 2011).
Potency and affinity values are given separately. Activity calls are given as the source filed them. Entries that show only a call come without a potency. How the calls were made is not given here.

These molecules were tested against Kelch-like ECH-associated protein 1 (Homo sapiens) + Nuclear factor erythroid 2-related factor 2 (Homo sapiens) (UniProt Q14145+Q16236) (assay: Keap1-Nrf2 protein-protein interaction inhibitors, dose response, biochemical, fluorescence polarization, cherry-picked samples (AID 588683;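 further: Kelch domain of Keap1 binding a fluorescein-labelled 9mer Nrf2 peptide; more negative means stronger inhibition of peptide binding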)). Conditions: Keap1/Nrf2 peptide fluorescence polarization, plate reader; series mostly up to 26 µM.
Kelch-like ECH-associated protein 1 (Homo sapiens) + Nuclear factor erythroid 2-related factor 2 (Homo sapiens), sequence (Q14145 whole entry, looked up, the tested form may be a part): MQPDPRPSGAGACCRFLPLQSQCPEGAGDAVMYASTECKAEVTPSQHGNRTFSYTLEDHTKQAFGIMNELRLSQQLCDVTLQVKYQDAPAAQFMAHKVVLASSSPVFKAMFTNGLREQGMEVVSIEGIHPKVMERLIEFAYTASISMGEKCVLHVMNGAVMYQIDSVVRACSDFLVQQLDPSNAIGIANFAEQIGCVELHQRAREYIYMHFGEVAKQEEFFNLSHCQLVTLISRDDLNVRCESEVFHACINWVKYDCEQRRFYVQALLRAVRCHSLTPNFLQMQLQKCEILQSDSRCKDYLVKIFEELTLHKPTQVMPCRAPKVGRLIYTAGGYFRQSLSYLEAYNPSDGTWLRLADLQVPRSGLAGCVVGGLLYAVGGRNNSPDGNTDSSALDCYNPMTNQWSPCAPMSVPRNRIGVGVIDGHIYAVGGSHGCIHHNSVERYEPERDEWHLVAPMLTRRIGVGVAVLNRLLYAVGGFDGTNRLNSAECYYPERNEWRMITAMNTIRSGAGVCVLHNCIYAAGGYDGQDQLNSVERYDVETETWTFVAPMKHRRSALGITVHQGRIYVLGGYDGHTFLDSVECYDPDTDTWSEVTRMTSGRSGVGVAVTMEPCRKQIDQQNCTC
Kelch-like ECH-associated protein 1 (Homo sapiens) + Nuclear factor erythroid 2-related factor 2 (Homo sapiens), sequence (Q16236 whole entry, looked up, the tested form may be a part): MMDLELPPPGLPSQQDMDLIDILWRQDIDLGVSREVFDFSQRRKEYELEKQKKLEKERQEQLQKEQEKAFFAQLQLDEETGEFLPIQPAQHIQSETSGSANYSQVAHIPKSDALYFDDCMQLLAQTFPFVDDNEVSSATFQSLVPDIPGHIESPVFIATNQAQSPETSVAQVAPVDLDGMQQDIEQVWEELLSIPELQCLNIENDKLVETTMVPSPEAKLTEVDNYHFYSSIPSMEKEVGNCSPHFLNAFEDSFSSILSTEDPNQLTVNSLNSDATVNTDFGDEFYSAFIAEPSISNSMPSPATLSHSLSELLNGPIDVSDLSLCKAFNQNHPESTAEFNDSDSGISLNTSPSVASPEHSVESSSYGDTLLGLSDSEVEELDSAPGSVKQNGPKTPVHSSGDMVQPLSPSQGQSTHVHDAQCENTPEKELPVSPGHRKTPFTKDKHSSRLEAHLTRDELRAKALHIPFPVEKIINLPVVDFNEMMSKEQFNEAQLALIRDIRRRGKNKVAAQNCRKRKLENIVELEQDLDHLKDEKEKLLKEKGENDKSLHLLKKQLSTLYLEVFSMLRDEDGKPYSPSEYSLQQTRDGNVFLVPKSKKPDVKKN
With `CSc1nsc2nc(=O)c(/C=C3\C=Nc4ccccc43)c(N)n12` the outcome was “inactive”. `O=C(Cc1ccc(S(=O)(=O)N2CCCC2)s1)Nc1nc2c(s1)CCCC2` was tested, and the outcome was “inactive”. In the case of `CC1CCN(c2ccc3c(c2)S(=O)(=O)c2ccccc2C3=O)CC1`, the outcome is reported as “inactive”. `COc1cc(/C=C/CN2CCN(CCC(C)C)C(CCO)C2)ccc1O` (centres undefined) was tested, and the outcome was “inactive”. With `Cc1ccc(C)c(N2CCN(C(=O)c3cc4ccccn4n3)CC2)c1` the outcome was “inactive”. With `C=CCOc1ccc(C2OC34CCCCC3C(C#N)(C#N)C2(C#N)C(=N)O4)cc1` (centres undefined) the outcome was “inactive”. For `COc1ccc(C2c3ccc(O)cc3Oc3ncn(CCCO)c(=N)c32)cc1OC` (centres undefined), the outcome was “inactive”. In the case of `CCOc1ccccc1C=C1SC(=S)NC1=O`, the outcome is reported as “inactive”. For `c1ccc(-n2ncc3c(NCC4CCCO4)ncnc32)cc1` (centres undefined), the outcome was “inactive”. With `CCN1/C(=C\c2ccc3ccccc3[n+]2CC)Sc2cc(C)ccc21` the outcome was “inactive”. `Cc1[nH]nc2c1C(CC(C)C)C(C#N)=C(N)O2` (centres undefined) was tested, and the outcome was “inactive”. For `CN(C)CCNC(=O)c1c(NC(=O)c2ccccc2)sc2c1CCCC2`, the outcome was “inactive”. For `O=C(/C=C/c1ccccc1Cl)NCCCn1ccnc1`, the outcome was “inactive”. With `N=c1c(C(=O)NC2CCCC2)cc2c(=O)n3ccccc3nc2n1C1CCCCC1` the outcome was “inactive”. `Cc1ccc(C(=O)NNC(=O)c2n[nH]c(=O)c3ccccc23)cc1C` was tested, and the outcome was “inactive”. In the case of `Cc1ccc(-c2nc3sc(C#N)c(N)n3c(=O)c2C#N)cc1`, the outcome is reported as “inactive”. `COc1ccc2c(c1)c1nc3ccccc3nc1n2CC(=O)OC(C)C` was tested, and the outcome was “inactive”. With `O=C1NC(=O)/C(=C/c2ccccc2Cl)N1` the outcome was “inactive”. In the case of `O=S(=O)(O)c1ccc(O)c2cc(Nc3ccccc3)ccc12`, the outcome is reported as “inactive”.
